# Source: PubChem (Broad Institute)
# CD40 NFkB inh – CD40 pathway inhibition in BL2 cells. BL2 NF-kB luciferase reporter, CD40L-induced, 4 h. inhibition, % at 10 µM. hit rate 0.94% among 83,000. AID 1053188;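 active = mean inhibition of at least 50% with a set share of replicates also reaching that level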;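 also: 0% = neutral control wells and 100% = IKK inhibitor VII at 50 µM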
# * marks the source's active call; other numbers are inactive results; ! = a repeat was not active; [ ] = remark or other dose. This excerpt belongs to a sample that is enriched for hits.
SMILES,CD40 NFkB inh
N#Cc1cccc(-c2ccc([C@@H]3[C@@H]4CN(S(=O)(=O)c5ccc(-c6ccccc6)cc5)C[C@H]3N4)cc2)c1,61*
O=C(NC1CCCC1)N1CC(=O)N2[C@H](CO)[C@H](c3ccc(-c4cccc(F)c4)cc3)[C@@H]2C1,-1
C/C=C/c1ccc([C@H]2[C@H](CO)N(C(=O)CC)[C@H]2CN(C)S(C)(=O)=O)cc1,11[25 µM]
CCOC(=O)c1c(-c2ccc(C)o2)csc1NC(=O)CN1CCOCC1,-1
COc1ccccc1C(=O)NCCC(=O)Nc1nc2ccccc2[nH]1,52*
COC(=O)c1ccc(CSc2nc3ccccc3c(=O)n2-c2ccccc2)o1,34
N#C[C@H]1[C@@H](c2ccc(C#Cc3ccc(F)cc3)cc2)[C@H](CO)N1C(=O)C1CCC1,6[25 µM]
Cc1cccc(-c2ccc(C3[C@@H]4CN(C(=O)C5CCC5)C[C@H]3N4)cc2)c1 (some centres undefined),14
Cc1c(C(=O)NCCc2ccccc2)oc2ccc(S(=O)(=O)N3CCOCC3)cc12,-16
CO[C@H](C(=O)N(C)C[C@H]1OCc2ccccc2-c2ccccc2C(=O)N([C@@H](C)CO)C[C@H]1C)c1ccccc1,-1[25 µM]
O=C(NC[C@@H]1[C@H](c2ccccc2)[C@H](CO)N1Cc1ccccn1)C1CCCC1,-3[25 µM]
O=C(c1ccccc1F)N1C[C@@H]2[C@H](c3ccccc31)[C@@H](CO)N2C(=O)Nc1ccccc1,7[25 µM]
C[C@@H]1CN([C@H](C)CO)C(=O)Cc2cc(NC(=O)Cn3cnnn3)ccc2O[C@@H]1CN(C)Cc1ccc(Oc2ccccc2)cc1,-3[25 µM]
O=C(CNC(=O)C1CCCCC1)OCC(=O)c1ccc(F)cc1,-9
COc1ccc2c3c([nH]c2c1)[C@H](CO)N(Cc1ccc(Cl)cc1)CC31CN(S(C)(=O)=O)C1,14[25 µM]
C[C@@H]1CN(C)C(=O)Cc2cc([N+](=O)[O-])ccc2O[C@H]1CN(C)C(=O)OC(C)(C)C,5
CN1CCN(C(=O)CCN2C(=O)/C(=C\c3ccc(F)cc3)SC2=S)CC1,24
CCS(=O)(=O)Nc1ccc(NC(C)=O)cc1,-9
Cc1ccc(S(=O)(=O)N2[C@@H]3CNC[C@H]2C3c2ccc(/C=C/c3ccccc3)cc2)cc1 (some centres undefined),-15[25 µM]
C[C@@H]1CN([C@H](C)CO)C(=O)CCCn2cc(nn2)CO[C@@H]1CN(C)S(=O)(=O)c1ccc2c(c1)OCCCO2,7[25 µM]
COC(=O)c1cc(-c2ccc(C)o2)nc2ccccc12,-37
O=C(C[C@H]1CC[C@@H]2[C@H](COC[C@H](O)CN2S(=O)(=O)c2cccc(F)c2)O1)NCc1ccncn1,6[25 µM]
Cc1cnc(NC(=O)COc2ccc3c(c2)CCC3)s1,5
Cc1cccc(-n2ncc3c(N4CCOCC4)ncnc32)c1,78*
COc1ccccc1C#Cc1ccc([C@@H]2[C@@H](C#N)N(C(=O)C3CCCCC3)[C@@H]2CO)cc1,-1
SMILES,CD40 NFkB inh
O=[N+]([O-])c1ccc(CS(=O)c2ccccc2)cc1 (centres undefined),-6
O=C(Nc1ccc(C(F)(F)F)cc1)Nc1ccc2c(c1)[C@H]1C[C@@H](CC(=O)N3CCc4ccccc4C3)O[C@@H](CO)[C@H]1O2,65*[25 µM]
CO[C@H]1CN(C)C(=O)c2cc(NC(=O)c3cccc(F)c3)ccc2OC[C@@H](C)N(C)C[C@@H]1C,-8[25 µM]
O=C(c1ccncc1)N1C[C@H]2[C@@H](c3ccccc31)[C@H](CO)N2Cc1ccccc1F,-3[25 µM]
COC(C(=O)Nc1ccc(S(=O)(=O)N2CCCCC2)cc1)c1ccccc1 (centres undefined),-2
O=C(N/N=C/c1cccc(O)c1)c1ccc2c(c1)OCCO2,75*
C[C@]12CC[C@H](O)CC1=CCC1C2CC[C@@]2(C)C1CC[C@@H]2NC(=O)[C@@H](N)Cc1ccccc1 (some centres undefined),10
COCC(=O)N(C[C@H]1N[C@H](CO)[C@@H]1c1ccc(C2=CCCC2)cc1)C(C)C,-3
Cc1cc(C(=O)COC(=O)c2ccco2)c(C)n1Cc1ccco1,101*
O=S(=O)(c1ccccc1)N1[C@@H]2CNC[C@H]1C2c1ccc(/C=C/c2ccccc2)cc1 (some centres undefined),51*!
O=C(C[C@H]1C[C@H]2c3cc(NC(=O)Nc4ccccc4F)ccc3O[C@H]2[C@@H](CO)O1)NCCc1ccccc1,-4[25 µM]
O=S(=O)(c1cccc(F)c1)N1[C@@H]2CNC[C@H]1C2c1ccc(/C=C/c2ccccc2)cc1 (some centres undefined),-20
CCOC(=O)c1nc(C)[nH]c1C(=O)OCC,-2
COC(=O)C1CC(=O)N(Cc2ccccc2)C1 (centres undefined),3
CC(=O)N1[C@H](C(=O)N(C)C)[C@@H](CO)[C@@H]2Cn3c(ccc(-c4ccc(F)cc4)c3=O)[C@@H]21,0[25 µM]
CCN(CC)CCNc1ccnc2cc(Cl)ccc12,-7
C[C@@H]1CN([C@H](C)CO)C(=O)c2cc(NC(=O)CCC(F)(F)F)ccc2O[C@H]1CN(C)Cc1ccc(Oc2ccccc2)cc1,-4
COc1ccccc1-c1cnn2c(NCCc3ccccc3)cc(C)nc12,-53
O=C(c1ccc(F)cc1)N1CC(=O)N2[C@@H](CO)[C@@H](c3ccc(C#CC4CCCC4)cc3)[C@@H]2C1,8
CN(C)C(=O)c1cccc(-c2ccc([C@H]3[C@H](CO)N4CCCCN(CC5CCOCC5)C[C@@H]34)cc2)c1,2[25 µM]
Cc1cc(NCCCN2CCOCC2)n2c(nc3ccccc32)c1C#N,-15
CC(C)NC(=O)Nc1ccc2c(c1)CC(=O)N(C)C[C@H](C)[C@H](CN(C)C)O2,-3
O=C(c1ccccc1)c1ccc(C(=O)N2CCCC(C(F)(F)F)C2)cc1 (centres undefined),-2
Cc1nnc(NC(=O)c2ccc(-c3ccc(Cl)cc3)o2)s1,2
CC(=O)Nc1ccc(S(=O)(=O)N(CCCN2CCOCC2)Cc2cccs2)cc1,3
SMILES,CD40 NFkB inh
O=C(C1CC1)N1CC[C@@H]2[C@H]1c1cc(-c3cccc(F)c3)ccc1N[C@@H]2CO,-103
CN(C)C(=O)c1cccc(-c2ccc(C3[C@H]4CNC[C@@H]3N4S(=O)(=O)c3ccccc3F)cc2)c1 (some centres undefined),12[25 µM]
COc1cccc(CN2[C@H](CO)[C@H]3c4ccccc4N(C(=O)c4ccncc4)C[C@H]32)c1,3
O=C1N=C(N2CCOCC2)S/C1=C/c1ccc(-c2ccc(F)cc2)o1,-14
O=C(Nc1ccccc1)N1CC(=O)N2[C@H](C1)[C@@H](c1ccc(C#CC3CCCC3)cc1)[C@@H]2CO,12
N#C[C@H]1[C@H](c2ccc(-c3cccc(F)c3)cc2)[C@H](CO)N1C(=O)NC1CCCC1,52*[25 µM]
Cc1nnnn1/C(=C\c1ccccc1)C(=O)OCC(=O)Nc1ccc(Cl)cc1F,78*
CNc1ccc(C(=O)c2ccccc2C(=O)O)cc1[N+](=O)[O-],1
O=C(NCc1ccc(F)cc1)[C@@H]1[C@@H](CO)[C@@H]2Cn3c(cccc3=O)[C@H]1N2Cc1cccnc1,0[25 µM]
C[C@@H]1CN([C@H](C)CO)C(=O)c2cc(NC(=O)Nc3cccc4ccccc34)ccc2O[C@@H](C)CCCCO[C@H]1CN(C)Cc1ccc(C(F)(F)F)cc1,49*[25 µM]
CC(C)Cc1ccc(C(C)/C=C2/CCC(CN3CCCCC3)C2=O)cc1 (centres undefined),66*
C[C@H]1CN([C@@H](C)CO)C(=O)c2c(c3ccccc3n2C)-c2ccccc2CO[C@H]1CN(C)Cc1cccc(C(F)(F)F)c1,10[25 µM]
COc1cccc(C#Cc2ccc([C@H]3[C@@H](C#N)N(C(=O)C4CCCC4)[C@@H]3CO)cc2)c1,77*
c1cc2c(cc1C1=NNC(=NC3CC3)SC1)OCCO2,92*
O=C(Cn1ncc(Cl)c(Cl)c1=O)NC1CCCCC1,97*
CO[C@@H]1CN(C)C(=O)c2cc(NC(C)=O)ccc2OC[C@H](C)N(C(=O)Cc2ccccn2)C[C@H]1C,-4[25 µM]
Cc1nc2ccccc2c(=O)n1CCN1CCOCC1,-4
CO[C@@H]1CC[C@H]2CCOc3c(C#N)cccc3C(=O)N(C)C[C@@H](c3ccccc3)CC(=O)N(C)C[C@@H]1O2,-11[25 µM]
C=CCOc1ccc2c(c1)CCC1C2CCC2(C)C(O)C(O)CC12 (centres undefined),-111
CCNC(=O)[C@H]1[C@H](CO)[C@H]2Cn3c(ccc(-c4ccccc4)c3=O)[C@H]2N1Cc1cc(F)ccc1F,6[25 µM]
